Bioassay records as filed in PubChem.
Lmaj promast = inhibitors of Leishmania major promastigote growth; Leishmania major promastigotes, resazurin fluorescence viability; inhibition, % at 10 µM; actives 9% (n = 200,000); in the data active means inhibition above about 50%;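 further: promastigotes grown with compound for 44 hours at 28 °C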
WT yeast gro inh = growth inhibition of WT yeast, mitochondrial fusion screen; actives 2.1% (n = 190,000); mitochondrial fusion phenotypic screen, WT strain; inhibition, % at 10 µM; in the data active means inhibition above about 58%; tested in S. cerevisiae
Insulin prom up = MIN6 insulin promoter up-regulation | MIN6 insulin promoter-GFP reporter, high-content imaging; stronger effect = higher value | z-score at 5 µM | actives 0.3% (n = 190,000) | AID 1625;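 active means z-score above 3 at 5 µM with at least 500 cells counted in the well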
Insulin prom inh = TRM-6 insulin promoter activity inhibition. inhibition, % at 2 µM. actives 0.9% (n = 130,000). TRM-6 cells (human fetal islet line), insulin promoter-eGFP reporter, imaging; reporter expression induced with tamoxifen. AID 1273;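 active means inhibition above the mean plus 3 SD, with well images judged a real hit on visual review, cut at about 60% in these data, passing the limit was not always enough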
Autophagy mod = autophagy modulation, high-content screen; actives 0.98% (n = 190,000); calls only at 10 µM (by protocol); MEF GFP-LC3 puncta imaging; test concentration mostly 10 µM;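 active means percentage of spot-positive cells more than 3 SD above its plate mean, without a fluorescence outlier flag or 80% toxicity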
Lmaj promast 1uM = blocks Leishmania major promastigote growth at 1 uM, repeat screen; L. major promastigote growth, resazurin fluorescence, 48 h; actives 13% (n = 1,100); AID 1258; inhibition, % at 1 µM; shares compounds with Lmaj promast;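 active means inhibition above about 50% in both repeat tests, limit read from the data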
Of the large screens only hits and unclear results are named; the others gave an inactive call (follow-up assays come after a bar, where shown). An excerpt weighted towards active compounds, which were near 11% of everything screened.

COC(=O)CN1C(c2cccc(Cl)c2)=Nc2ccc(Cl)cc2C1c1ccccc1 (centres undefined)	Lmaj promast 60, WT yeast gro inh 76 (no result: Insulin prom inh) | Lmaj promast 1uM inactive
Cc1ccc(S(=O)(=O)N2CCC(=O)N(C(COCc3ccc(C(F)(F)F)cc3)Cc3ccccc3)CC2)cc1 (centres undefined)	Lmaj promast 73 | Lmaj promast 1uM inactive
c1ccc(Cn2nc(-c3ccccc3)nc2-c2ccccc2)cc1	Lmaj promast 94 | Lmaj promast 1uM inactive
O=C(COC(=O)c1ccccc1)NCC1CCCO1 (centres undefined)	none (no result: Insulin prom up)
CC1=CC(=Nc2c(C)n(C)n(-c3ccccc3)c2=O)C=CC1=O	none (no result: Lmaj promast, WT yeast gro inh, Insulin prom inh, Autophagy mod)
O=S(=O)(c1ccc(F)cc1)N1CCN(c2ncnc3c2cnn3-c2ccccc2)CC1	none (no result: Insulin prom inh)
O=c1c2c(n3cnnc3n1-c1ccccc1)-c1ccccc1CC21CCCCC1	none (no result: Insulin prom inh)
COc1ccc(/C=N/NC(=O)CC(=O)NC2CCCCC2)cc1	none (no result: Insulin prom inh)
COCCCNC(=O)/C=C/c1cccc(Cl)c1	none
CNC(=O)C1(C)C=CCN1C(=O)c1ccccc1 (centres undefined)	none
CN1CCN(/N=C/c2ccc(-c3ccccc3)cc2)CC1	Lmaj promast 98 | Lmaj promast 1uM inactive
Fc1ccccc1Sc1ccccc1CNC1=NCCN1	Lmaj promast 99, WT yeast gro inh 80 | Lmaj promast 1uM inactive
Nc1ccc2nn(-c3cccc4ccccc34)nc2c1	Lmaj promast 99 (no result: Insulin prom up) | Lmaj promast 1uM inactive
O=C(CC(c1ccco1)C1CCCCC1=O)c1ccccc1 (centres undefined)	none
CC(=O)NC1=NN(C(C)=O)C(C)(c2ccc3ccccc3c2)S1 (centres undefined)	Lmaj promast 60 | Lmaj promast 1uM inactive
CCCS(=O)(=O)c1c(S(=O)(=O)CCC)c2c3ccccc3ccn2c1C(=O)OC	Lmaj promast 82 (no result: Insulin prom up) | Lmaj promast 1uM inactive
CCOC(=O)c1c(C)[nH]c(C2=NNC(=Nc3ccc(OCC)cc3)SC2)c1C	none (no result: Insulin prom up)
Cc1nn(-c2ccccc2)c(N)c1C(O)(C(F)(F)F)C(F)(F)F	Lmaj promast 98 | Lmaj promast 1uM inactive
O=C(Nc1ccc(Cl)cn1)c1ccc([N+](=O)[O-])o1	Lmaj promast 100 (no result: Insulin prom inh) | Lmaj promast 1uM 80
COc1cc(C2SCC(=O)N2c2nnc(C34CC5CC(CC(C5)C3)C4)s2)cc(OC)c1OC (centres undefined)	none
Cc1ccc2nc(N(CCCN(C)C)C(=O)CCc3ccccc3)sc2c1	Lmaj promast 66, WT yeast gro inh 94 | Lmaj promast 1uM inactive
COCCCNCC(O)C(F)(F)F (centres undefined)	none (no result: Insulin prom inh)
ClCc1nnc(-c2cc3c(s2)CCCC3)o1	Lmaj promast 98 (no result: Insulin prom up) | Lmaj promast 1uM inactive
CCCOc1ccc(-c2nnn(CC(=O)N3CCCCC3)n2)cc1	none (no result: Lmaj promast, WT yeast gro inh, Insulin prom inh, Autophagy mod)
COC(=O)c1ccc(Sc2nnnn2-c2ccccc2)c([N+](=O)[O-])c1	Lmaj promast 99 (no result: Insulin prom inh) | Lmaj promast 1uM inactive
COc1cccc(C(=O)NC2CCN(C(=O)N3c4ccccc4Sc4ccccc43)CC2)c1	Lmaj promast 71 | Lmaj promast 1uM inactive
C=CCC1(O)C(=O)N2C(=C1C(=O)OCC)c1ccc3ccccc3c1CC2(C)C (centres undefined)	Lmaj promast 53 (no result: Insulin prom up) | Lmaj promast 1uM inactive
c1ccc(Sc2cccc3ccccc23)c(CNC2=NCCN2)c1	Lmaj promast 99 | Lmaj promast 1uM inactive
O=C(C1CCN(S(=O)(=O)c2ccccc2)CC1)N1CCOCC1	none (no result: Insulin prom up)
CCc1cccc(NC(=O)CCCSc2nc3ccccc3[nH]2)c1	none
CC(c1ccccc1C(O)(c1ccccc1)c1ccccc1)N(C)C (centres undefined)	Lmaj promast 99 | Lmaj promast 1uM inactive
CCN(CC)S(=O)(=O)c1ccc2nc(NC(=O)c3ccco3)sc2c1	none (no result: Insulin prom inh)
CC(=O)Nc1ccc(S(=O)(=O)NCC(=O)OCC(=O)NC(=O)C2CCCCC2)cc1	none
Brc1ccc(C=Nc2ccc(Nc3ccccc3)cc2)s1	none
CCCCCCCCCCCCCCCC[n+]1cccc(C(=O)N(CC)CC)c1	Lmaj promast 100 | Lmaj promast 1uM 79
N=c1c2c(n(Cc3ccccc3)c3c1CCC3)CCC2	Lmaj promast 100, WT yeast gro inh 71, Insulin prom up inconclusive | Lmaj promast 1uM 94
CN(C)S(=O)(=O)c1ccc(NC(=S)NC(=O)c2cccs2)cc1	none (no result: Insulin prom inh)
COc1ccc(CC/C(=N\O)C2(O)CCCCC2)cc1	none
CNS(=O)(=O)c1ccc(N=Cc2c(C)[nH]n(-c3ccc(C)cc3C)c2=O)cc1	none
O=C(CSCC(=O)OCC(=O)c1ccc(Br)cc1)Nc1cccc2ccccc12	none (no result: Insulin prom inh)
CCCCCCCCCCCCCCCC[n+]1ccc(C(N)=O)cc1	Lmaj promast 100, WT yeast gro inh 99 (no result: Insulin prom inh) | Lmaj promast 1uM inactive
NCC12CC3CC(C1)CC(c1ccc(Cl)cc1)(C3)C2	Lmaj promast 100, WT yeast gro inh 73 | Lmaj promast 1uM 94
